The campaign covered roughly 65,000 compounds. About 65 (0.1%) showed an effect of 50% or more. The list comes from a sample in which strong results are over-represented; it also holds similar structures and randomly drawn compounds.

Tryptophan--tRNA ligase (Mycobacterium tuberculosis (strain ATCC 25618 / H37Rv)), sequence (P9WFT3 whole entry): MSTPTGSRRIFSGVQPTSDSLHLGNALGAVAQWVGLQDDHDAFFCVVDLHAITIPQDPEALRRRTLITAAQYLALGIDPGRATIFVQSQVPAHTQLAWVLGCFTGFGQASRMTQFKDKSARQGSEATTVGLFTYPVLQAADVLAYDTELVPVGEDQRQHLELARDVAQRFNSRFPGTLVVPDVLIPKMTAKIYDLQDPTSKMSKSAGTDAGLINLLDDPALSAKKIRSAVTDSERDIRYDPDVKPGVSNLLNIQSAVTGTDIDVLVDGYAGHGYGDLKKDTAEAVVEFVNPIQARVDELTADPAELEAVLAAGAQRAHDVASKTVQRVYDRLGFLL

The assay has as its target Tryptophan--tRNA ligase (Mycobacterium tuberculosis (strain ATCC 25618 / H37Rv)) (UniProt P9WFT3). Kind of assay: Biochemical assay for Mt-TrpRS. Type of assay: functional. On the set-up: scale not given: direction of the effect not stated beside the values. Conditions: 10 µM.
For the molecule `Cc1ccc(-c2nc(CN3CCCC3Cn3cncn3)co2)cc1` (configuration not stated), the Percent Effect amounted to -4.8%.

As to `CCN(CC1CCOC1)C(=O)c1cc(F)ccc1N1CCN(C)CC1` (configuration not stated), the Percent Effect stood at 68.2%.

In the case of `COc1ccc(Cc2nnc(NC(=O)C3CC34CCC4)s2)cc1OC` (configuration not stated), the Percent Effect is 1.5%.

As to `N#Cc1cn[nH]c1NCc1cc(I)cc(I)c1O`, the Percent Effect was 3.89%.

As for `c1cncc(OCc2noc3c2CN(Cc2ccsc2)CC3)c1`, the Percent Effect came to -0.692%.

For `COc1cccc(F)c1CN1CCC(c2nccc(C)n2)C1` (configuration not stated), the Percent Effect is -3.03%.

Take `CN(C)c1ncccc1CNC(=O)N1CCCC1CN1CCCCC1` (configuration not stated): the Percent Effect was found to be -0.719%.

`Cc1ccc(N2C[C@H](C(=O)N3CCOCC3)[C@@H]3CCO[C@@H]3C2)nn1`: the Percent Effect worked out at -1.89%.

`CC(C)Cc1noc(CN2CCN(c3nccs3)CC2)n1`: the Percent Effect is -1.84%.

Consider `CCCS(=O)(=O)N1CC[C@H]2O[C@H](c3nnc(C)o3)CC[C@H]21`, for which the Percent Effect was -5.84%.

As for `c1ccc(Cc2nnc(CN3CCCCC3Cn3cncn3)o2)cc1` (configuration not stated), the Percent Effect is -0.0684%.

Turning to `Cc1ccc(-c2noc(C3CCN3C(=O)c3ccn(C)n3)n2)s1` (configuration not stated), the Percent Effect was -4.63%.

`CC(C)(C)c1nc(CN2CCC(c3ccnn3CCO)CC2)no1`: the Percent Effect was 23.6%.

Regarding `O=C(NC1CC1)N1CCC2(CC1)C(=O)NCCN2Cc1ccccc1`, the Percent Effect was determined as -5.09%.

As for `CCn1cc(S(=O)(=O)NC(CO)Cc2c[nH]c3ccccc23)cn1` (configuration not stated), the Percent Effect was -4.44%.

`CC(C)N1[C@@H](C(=O)NCCN(C)C)C[C@H]2CN(c3ncccn3)C[C@H]21`: the Percent Effect is 5.77%.

`c1cncc(CN2CCO[C@H]3[C@H](OCCN4CCCC4)CC[C@@H]32)c1`: the Percent Effect was 2.57%.

`CN(C)C(=O)c1cncnc1-c1ccc(CNC(=O)C2CC2)cc1`: the Percent Effect is 1.32%.

On to `CN(Cc1ccco1)[C@@H]1CN(C(=O)c2ccnnc2)C[C@@H]2CCCO[C@@H]21`, for which the Percent Effect was 4.52%.

As for `Cc1ccc(CN2C[C@H](N3CCOCC3)[C@@H]3OCCC[C@@H]32)o1`, the Percent Effect stood at -6.03%.

In the case of `Cc1ncsc1C(=O)NC1CCN(CCC#N)CC1`, the Percent Effect turned out to be 57.5%.

For `CCc1nc(CN(C)C2CCCN(c3cccnn3)C2)no1` (configuration not stated), the Percent Effect was 10.3%.

As to `CN(CC(=O)Nc1cccnc1)C1CCCN(c2cccnn2)C1` (configuration not stated), the Percent Effect was 57.9%.

Turning to `O=C(CC1CC1)N1CCC2(CC1)C(=O)NCCN2Cc1ccccc1`, the Percent Effect was 54.2%.

As for `CC[S+](CC)[c-]1c(=O)[nH]c(=O)n(Cc2ccc(F)cc2)c1=O`, the Percent Effect was -5.58%.

For `Fc1cnc(N2CC[C@@H]3O[C@H](COCc4ccccn4)CC[C@@H]32)nc1`, the Percent Effect is -3.79%.

For `c1ccc(Cn2cccn2)c(CNCC2CNc3ccnn3C2)c1` (configuration not stated), the Percent Effect is 6.16%.

Consider `C=Cn1ncc(CN2CCC(c3ncc(Cl)cc3S(C)(=O)=O)CC2)c1C`, for which the Percent Effect amounted to 67.3%.

As to `CCOc1ccc2ccccc2c1CNCC1CCS(=O)(=O)C1` (configuration not stated), the Percent Effect was -4.67%.

`Cn1ccnc1CN1C(=O)CO[C@H]2CN(Cc3ccc(F)c(F)c3)C[C@H]21`: the Percent Effect is 2.2%.

Consider `c1cnnc(N2CCCC(NCc3nc(-c4ccco4)no3)C2)c1` (configuration not stated), for which the Percent Effect came out at 90.8%.

For `C=C1C(C)(C)[C@H]2CC[C@]1(C(=O)N1CCC(n3cc(CCO)nn3)CC1)C2`, the Percent Effect was determined as 1.01%.

On to `CCn1cc(NC(=O)NC(CO)Cc2c[nH]c3ccccc23)cn1` (configuration not stated), for which the Percent Effect turned out to be 2.58%.

In the case of `CN(Cc1cnn(C)c1)C(=O)CN1CCCC(Cn2cncn2)C1` (configuration not stated), the Percent Effect was found to be 85.4%.

For the molecule `Cc1ncsc1C(=O)N(Cc1ccccc1)C1CC1`, the Percent Effect is -6.55%.

For the molecule `CC(C)c1cc(C(=O)N2CCN(CC3CC3)[C@@H]3CS(=O)(=O)C[C@@H]32)no1`, the Percent Effect worked out at -4.85%.

Consider `Cc1nn(C)c(N2CCOCC2)c1CN[C@@H]1c2ccccc2C[C@@H]1O`, for which the Percent Effect was -6.65%.

Consider `CC(=O)N(C)C(c1cccc(F)c1)c1ccccn1` (configuration not stated), for which the Percent Effect came to 70.3%.

For the molecule `Cc1cnn(CC2CCCN2Cc2nc(N)c3ccccc3n2)c1` (configuration not stated), the Percent Effect is 57.9%.

Regarding `c1ccc(NC[C@@H]2CCC[C@@H]3CN(Cc4cc[nH]n4)C[C@@H]32)nc1`, the Percent Effect was -8.1%.

For `CS(=O)(=O)NC[C@@H]1OC[C@H]2CN(C(=O)c3ccccc3)CC[C@H]21`, the Percent Effect is -2.6%.

For `O=C(COc1ccc(Cl)cc1)N1CCOCC1c1ncon1` (configuration not stated), the Percent Effect came out at 3.96%.

In the case of `CN(Cc1nnc2n1CCC2)C(=O)c1ccc2c(c1)OCCO2`, the Percent Effect was found to be 69.5%.

Take `Cc1csc(C(=O)NCCN2CCC(c3cccs3)CC2)c1`: the Percent Effect is 0.44%.

On to `CCN(CC)S(=O)(=O)N1CCCC1c1cccc(Nc2ncc(C)s2)n1` (configuration not stated), for which the Percent Effect was 1.88%.

For `Cn1cc(CN2CCO[C@H]3CN(Cc4ccco4)C[C@H]32)cn1`, the Percent Effect was -5.69%.

For `Cn1cc(CN2CC[C@H]3OCC[C@@H](C(=O)NCc4ccco4)[C@@H]3C2)cn1`, the Percent Effect was 0.83%.

Turning to `Cn1cnnc1C1CCN(C(=O)CCOc2ccc(Cl)cc2)CC1`, the Percent Effect amounted to 64.2%.

For the molecule `CC[C@H]1CN2CC[C@H]1C[C@@H]2CNCc1ccc(OC(F)(F)F)cc1`, the Percent Effect is -0.828%.

On to `COc1ccc(CN2C[C@@H]3OCCN(CC4CCCO4)[C@@H]3C2)cc1` (some centres not stated), for which the Percent Effect was 4.27%.

As for `Cc1cccnc1NCCNC(=O)c1cnc(-c2ccccn2)nc1O`, the Percent Effect was 2.7%.

For the molecule `CCN1CCO[C@@H]2CN(C(=O)COC3CCCC3)C[C@@H]2C1`, the Percent Effect was found to be 14.7%.

As to `CCn1cnnc1C1CCN(C(=O)c2cc3c(s2)CCCC3)CC1`, the Percent Effect stood at -7.73%.

With `O=S1(=O)CCC(N(Cc2nc3ccccc3o2)Cc2cccs2)C1` (configuration not stated), the Percent Effect was 57%.

For the molecule `CC(C)CC(=O)N1C[C@H]2CCCN(S(=O)(=O)c3ccc(Cl)s3)[C@H]2C1`, the Percent Effect was -3.18%.

For `CN1C(=O)CC(C(=O)O)C12CCN(Cc1ccc(Cl)c(Cl)c1)CC2` (configuration not stated), the Percent Effect was found to be -7.74%.

`Cn1ccnc1CN1CCN2C[C@H](Oc3ccccc3)C[C@H]2C1`: the Percent Effect was 2.44%.

Values taken from ChEMBL document CHEMBL3988442, “University of Dundee, Small-Polar-MMV Screening Library” (2021).
